# High-throughput results (PubChem)
# TGFb inhibitor – blocks TGF-b signaling | AID 588855 | Potency, µM (titrated, usually from 46.1 µM), for inactives: at the top dose activity, negative = inhibition, most hits filed as inhibitors | HepG2 CAGA-GFP TGF-b/SMAD3 reporter, GFP fluorescence, 18 h; TGF-beta stimulated, 500 pg/mL final | hit rate 1.2% among 410,000; further: on the % scale 0 is the no-effect control and ±100 the full control effect; nearly all actives have a fitted effect of over 65% in size
#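 Cell-based qHTS in HEPG2 carrying a CAGA-GFP Smad reporter; compounds added before 500 pg/mL final TGF-beta, 18 h incubation at 37 degrees C, GFP fluorescence quantified per cell by imaging cytometry.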
# KB-V1 MDR tox – kills drug-selected multidrug resistant KB-V1 cells | hit rate 3.4% among 400,000 | Potency, µM (series often up to 46.1 µM), usual class: cytotoxic | KB-V1 MDR cells viability, CellTiter-Glo, 72 h; further: on the % scale 0 is the no-effect control and ±100 the full control effect; nearly all actives have a fitted effect of over 60% in size
#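 Drug-selected KB-V1 cells, grown in DMEM lacking phenol red with 10% FBS, receive compound titrations; after three days at 37 degrees C, surviving cell ATP is quantified by CellTiter-Glo luminescence and responses normalized and curve-fitted.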
# HepG2 tox – counter-screen for TGF-b inhibitors: cytotoxicity in HepG2 cells; HepG2 CAGA-GFP viability, ATP luminescence, 18 h; hit rate 0.76% among 410,000; Potency, µM (series often up to 46.1 µM), inactives show at the top dose activity change, negative = cytotoxicity, usual class: cytotoxic
#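 CellTiter-Glo luminescence gave cytotoxicity after 18 hours at 37 degrees C. The cells were HepG2 CAGA-GFP in 1% FBS DMEM, stimulated with 500 pg/mL TGF-beta after compound addition. %Activity was normalised to no-cell wells (complete cell-killing) and DMSO (no toxicity), and curves were fitted and classified.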
# S2 tox – cell viability loss in ATXN counter-screen; S2 cells (HEK-293 line with an ATXN2-luciferase reporter) viability, CellTiter-Fluor protease fluorescence, 24 h; Potency, µM (highest dose often 56.7 µM), actives largely listed as cytotoxic; hit rate 0.49% among 400,000; further: nearly all actives have a fitted effect of over 40% in size
# ATXN2 expr inh – ATXN2 expression inhibition; Potency, µM (top dose mostly 57 µM), for inactives: at the highest dose activity change, negative = inhibition, usual class: inhibitors; HEK-293 ATXN2-luciferase reporter, luminescence, 24 h; hit rate 0.72% among 360,000; further: on the % scale 0 is the no-effect control and ±100 the full control effect; nearly all actives have a fitted effect of over 55% in size
#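 ATXN2-luciferase reporter cells (luciferase flanked by upstream and downstream ATXN2 gene portions) were treated 24 h at 37 °C with compounds at up to 57 uM. SteadyGlo luminescence gave expression; GF-AFC fluorescence gave viability.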
# KB-3-1 tox – KB-3-1 parental cell cytotoxicity | KB-3-1 viability, CellTiter-Glo ATP luminescence, 72 h | Potency, µM (highest dose often 46.1 µM), most hits filed as cytotoxic | hit rate 1.4% among 400,000 | AID 1347075; further: on the % scale 0 is the no-effect control and ±100 the full control effect; nearly all actives have a fitted effect of over 60% in size
#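 72 h, 37 °C compound treatment of KB-3-1 parental cells; CellTiter-Glo added, 10 min, luminescence read. Data corrected against DMSO-only plates and normalized before curve fitting.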
# * marks the source's active call; other numbers are inactive results; i = inactive; ? = inconclusive; . = no result shown; [ ] = dose if it differs, or a comment. Compounds with a hit are over-represented: about 5.9% of the library has one in this group of screens. The call rests on the fitted dose curve; in most records, active means well fitted curve in the direction sought with a large enough effect; inconclusive means small, poorly fitted or top-dose-only effect, or another doubt; inactive means no such curve, though single readings can be large; an effect the other way counts as inactive or inconclusive. Potency means the concentration at half of the fitted maximal effect.
SMILES,TGFb inhibitor,KB-V1 MDR tox,HepG2 tox,S2 tox,ATXN2 expr inh,KB-3-1 tox
COCCNC(=O)CSc1nc(-c2cc(OC)c(OC)c(OC)c2)[nH]c1-c1ccc(Cl)cc1,?,.,-39.0%,.,.,.
Cc1cn([C@H]2C[C@H](F)[C@@H](CO)O2)c(=O)[nH]c1=O,.,.,.,i,-3.5%,.
Cc1ccc(C(=O)N2CC=C(c3ccccc3)CC2)o1,-1.5%,i,-11.0%,i,1.9%,i
COC(=O)c1ccc(CN2CCC3(CCC(CNC(=O)c4ccco4)O3)CC2)cc1 (stereo not drawn),.,.,.,i,.,.
COc1ccc(C(=O)Nc2ccc(N3CCN(C(=O)c4ccccc4)CC3)cc2)cc1[N+](=O)[O-],-28.1%,?,-8.2%,i,?,i
COc1ccccc1-c1cc(NC(=O)COc2ccc(C)c(C)c2)n(-c2ccccc2)n1,-8.2%,i,-18.0%,i,0.1%,i
CCC1CSC(Nc2ccc(C(=O)/C=C/c3ccc(OC)c(OC)c3)cc2)=N1 (stereo not drawn),?,2.91µM*,-13.1%,.,?,?
NC(=O)Cc1cccc(C(=O)c2ccccc2)c1N,.,.,.,i,14.4%,.
Cc1cccc(C(=O)Nc2ccc3nc(SCC(=O)N4CCc5ccccc54)sc3c2)c1,?,i,-7.0%,i,11.3%,i
Cc1cccc(N2CCN(C(=O)COc3ccc4c(c3)CCC4)CC2)c1C,-9.7%,20.6µM*,-39.3%,i,3.5%,?
O=C(Nc1ccccc1C(=O)OCc1cc(=O)n2nc(C3CC3)sc2n1)c1cccc(Cl)c1,0.0%,i,3.8%,i,2.5%,i
COc1cc2c(cc1NC(=O)COC(=O)[C@@H](NC(=O)c1ccccc1)C(C)C)oc1ccccc12,9.5%,9.2µM*,-8.5%,i,19.0%,i
COc1ccc(-c2noc(Cn3cc(S(=O)(=O)N4CCCC4)ccc3=O)n2)cc1,5.3%,5.8µM*,-34.6%,i,-7.4%,i
NC(COCc1ccccc1)c1csc(Nc2cc(Oc3ccccc3)ncn2)n1 (stereo not drawn),?,?,-100.9%,?,?,i
COc1cccc(-c2nc(N3CCC(C)CC3)c3ccccc3n2)c1O,?,16.4µM*,6.0%,i,-18.5%,i
C/C(=N\NC(=O)c1cc(C)nc2ccccc12)c1ccccn1,3.98µM*,i,-36.9%,?,?,i
O=C(/C=C/c1ccco1)N1CCN(c2ccccc2)CC1,0.0%,i,-28.5%,i,56.8%,i
CN(CCCNC(=O)C1CCC(=O)N1Cc1ccccc1Cl)c1ccccc1 (stereo not drawn),-2.2%,23.1µM*,-15.9%,i,-10.9%,i
COc1ccc(C(=O)Nc2nc3ccccc3[nH]2)cc1,10.2%,?,-123.9%,i,?,?
Cc1ccc(Cl)cc1N1CCN(C(=O)c2cnn(-c3ccc(Cl)cc3)c2C2CCNCC2)CC1,?,i,11.2µM*,.,31.6µM*,i
Cc1ccc(OCCSc2nnc(-c3cccs3)o2)cc1Cl,-19.4%,i,0.9%,i,3.8%,?
COc1ccccc1CCNc1ncnc2sc(C(=O)N3CCCCC3)c(C)c12,.,.,.,i,.,.
C/C(=N\NC(N)=O)c1ccc(Cl)cc1,-10.7%,11.6µM*,0.4%,i,7.2%,?
O=C(NCc1ccc(F)cc1)c1noc2c1CCCC2,1.7%,i,-2.0%,i,8.2%,i
COc1ccc(C(=O)NCCc2sc(-c3ccc(F)cc3)nc2C)cc1OC,?,i,-23.8%,?,-25.4%,i
SMILES,TGFb inhibitor,KB-V1 MDR tox,HepG2 tox,S2 tox,ATXN2 expr inh,KB-3-1 tox
Cc1cccc(NC2=NC(C)(C)N=C(N)N2)c1,-19.6%,i,-45.0%,i,-10.5%[11.3 µM],1.64µM*
CCCCc1ccc(NC(=O)Nc2cc(C)nn2C)cc1,1.5%,i,0.5%,i,-12.2%,6.51µM*
CCOc1cc(-c2c(C#N)c(N)nc3c2CCc2ccccc2-3)ccc1O,?,23.1µM*,12.6µM*,?,43.2%,?
NC(=O)CCCn1c(C(=O)c2ccc(Cl)cc2)c2ccc([N+](=O)[O-])cc2[n+]1[O-],?,?,-33.5%,17.8µM*,?,?
COc1cc(-c2oc3ccc(C)cc3c(=O)c2O)cc(OC)c1OC,2.51µM*,23.1µM*,-42.3%,.,?,?
CCC1=Nc2cc(C(=O)O)ccc2Sc2ccccc21,-8.6%,i,-1.9%,i,1.3%,i
COCC(=O)Nc1cc(C(=O)N2CCSCC2)cc2nc(-c3ccccc3)n(C)c12,.,.,.,i,.,.
C[C@@H]1C[C@H]2[C@@H]3CCC4=CC(=O)C=C[C@]4(C)[C@@]3(F)[C@@H](O)C[C@]2(C)[C@@]1(O)C(=O)COC(=O)c1ccncc1,.,.,.,i,-2.4%,.
CCOC(=O)CSc1nc2ccc(NC(=O)c3ccccc3F)cc2s1,27.3%,i,1.4%,?,0.5%,i
COc1ccc(NC(=O)NNC(=O)COc2ccc(Cl)cc2C)cc1OC,3.6%,?,-24.2%,i,-3.0%,?
CCOc1ccc(NS(=O)(=O)c2ccc3[nH]cc(C(=O)N4CCCCCC4)c(=O)c3c2)cc1,-0.7%,i,6.2%,i,25.5%,i
COC(=O)c1cc(OC)c(OC)cc1NC(=O)Cc1ccccc1[N+](=O)[O-],?,2.31µM*,-6.5%,i,32.0%,i
COc1cc2ncnc(Nc3cc(Br)c(O)c(Br)c3)c2cc1OC,.,.,.,.,-8.7%,.
CCOc1cc2ncc(C#N)c(Nc3ccc(F)c(Cl)c3)c2cc1NC(=O)C=CCN(C)C,.,.,.,.,21.7µM*,.
Cc1cccc(C)c1NC(=O)C(c1ccccc1)N1CCC(Cc2ccccc2)CC1 (stereo not drawn),-26.7%,i,-14.5%,i,-16.8%,i
O=C(O)c1ccccc1C(=O)Nc1ccccc1,-23.3%,i,-5.1%,i,2.5%,i
CCCCSc1nc(N)c(C#N)c(-c2cccs2)c1C#N,?,?,-42.5%,i,-2.9%,?
CCCc1ccc(C(=O)CCC(=O)NNC(=O)c2ccncc2)cc1,14.8%,?,1.6%,i,8.6%,10.3µM*
